# Assay outcomes deposited in PubChem by National Center for Advancing Translational Sciences (NCATS).
# KB-3-1 tox = qHTS assay for MDR1-selective chemotherapeutics: Primary screen using the parental adenocarcinoma cell KB-3-1; AID 1347075, 2019; 400,000 tested, 1.4% active; Potency, µM (series often up to 46.1 µM), hits mostly cytotoxic; KB-3-1 viability, CellTiter-Glo ATP luminescence, 72 h; further: on the % scale 0 is the no-effect control and ±100 the full control effect; nearly all actives have a fitted effect of over 60% in size
#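 Cytotoxicity measured as CellTiter-Glo luminescence after 72 h at 37 C. Compound titrations were pinned onto drug-naive KB-3-1 parental adenocarcinoma cells grown in DMEM with 10% FBS, and normalized data fitted to concentration-response curves.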
# MCF10A rerep = A quantitative high throughput screen for small molecules that induce DNA re-replication in MCF 10a normal breast cells; MCF 10A DNA re-replication, Hoechst nuclear intensity, 48 h; Potency, µM (highest dose often 46.1 µM), for the others: at the top dose activity, positive = re-replication, most hits filed as activators; 350,000 tested, 2.9% active; AID 624296, 2012; further: % of control where 0% means no effect; nearly all actives have a fitted effect of over 50% in size
# PTAP TSG101 blk = qHTS Assay for Iinhibitors of HIV-1 Budding by Blocking the Interaction of PTAP/TSG101. Tumor susceptibility gene 101 protein (Homo sapiens), Q99816. Fluorescence polarization, FITC-PTAP peptide / Tsg101 binding. Potency, µM (top dose mostly 115 µM), inactives show at the highest dose activity change, negative = inhibition, most hits filed as inhibitors. 340,000 tested, under 10 active. AID 493005, 2010; active means well fitted inhibition curve with a large enough effect in the main read-out, with a control signal flat, not every such curve was filed as active; inconclusive means small, poorly fitted or top-dose-only effect, or effect the other way, or a change in a side signal; inactive means no such curve, though single readings can be large or run the other way; further: % of control where 0% means no effect
# Target sequence (Q99816 whole entry, looked up): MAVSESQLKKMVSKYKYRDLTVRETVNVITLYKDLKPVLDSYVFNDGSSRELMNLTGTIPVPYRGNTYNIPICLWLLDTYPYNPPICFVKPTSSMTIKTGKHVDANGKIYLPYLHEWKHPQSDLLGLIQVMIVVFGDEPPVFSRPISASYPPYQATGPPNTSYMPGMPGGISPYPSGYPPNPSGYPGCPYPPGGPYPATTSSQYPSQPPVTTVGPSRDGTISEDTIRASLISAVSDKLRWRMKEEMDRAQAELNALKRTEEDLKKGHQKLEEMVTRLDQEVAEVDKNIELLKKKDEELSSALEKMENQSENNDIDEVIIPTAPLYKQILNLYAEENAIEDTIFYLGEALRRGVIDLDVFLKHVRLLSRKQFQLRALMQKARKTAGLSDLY
#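 Compounds were pin-transferred onto Tsg101 binding domain (10 uM final) in HEPES pH 7.5 buffer, then FITC-PTAP peptide was added at 50 nM final. After 20 min at RT, polarization reported peptide displacement across a qHTS concentration series.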
# SW480 rereplic = A quantitative high throughput screen for small molecules that induce DNA re-replication in SW480 colon adenocarcinoma cells | 340,000 tested, 1.8% active | SW480 DNA re-replication, Hoechst DNA content imaging, 48 h | Potency, µM (top dose mostly 46.1 µM), inactives show top-dose re-replication activation, hits mostly activators | AID 624297, 2012; further: % of control where 0% means no effect; nearly all actives have a fitted effect of over 55% in size
#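 250 cells/well; 23 nL cpd via pin tool; 48 hr, 37 C, 5% CO2; Hoechst 40 min; imager read of total nuclear intensity, ex 405/em 500-530 nm.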
# KB-V1 MDR tox = qHTS assay for MDR1-selective chemotherapeutics: Primary screen using the drug-selected MDR subline cells KB-V1; AID 1347076, 2019; KB-V1 MDR cells viability, CellTiter-Glo, 72 h; 400,000 tested, 3.4% active; Potency, µM (doses to about 46.1 µM), usual class: cytotoxic; further: on the % scale 0 is the no-effect control and ±100 the full control effect; nearly all actives have a fitted effect of over 60% in size
#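 Luminescent ATP read-out (CellTiter-Glo, 10 min) measures survival of drug-selected KB-V1 MDR cells after 72 h, 37 degrees C compound exposure. Medium: phenol-red-free DMEM, 10% FBS. Values from fitted concentration-response curves.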
# PINK1 modulator = A Quantitative High throughput Screen to Identify Chemical Modulators of PINK1 Expression; PINK1 immunofluorescence, high-content cytometry, 24 h; Potency, µM (doses to about 76.6 µM), for the others: at the top dose activation (PINK1 increase), hits mostly activators; 410,000 tested, 0.2% active; active means well fitted activation curve with a large enough effect; inconclusive means small, poorly fitted or top-dose-only effect; cell line not stated here; further: % of control where 0% means no effect; nearly all actives have a fitted effect of over 65% in size
#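 PINK1 protein level read as immunofluorescence by microplate cytometer in a fixed, stained stable cell line after 24 h exposure to five compound concentrations, with CCCP as control.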
# * marks the source's active call; other numbers are inactive results; i = inactive; u = inconclusive; x = no result shown; [ ] = dose if it differs, or a comment. In the library only some 6.8% were active in any assay of this set; here they are far more common. Unless noted, the call rests on the fitted dose curve; in most records, active means well fitted curve in the direction sought with a large enough effect; inconclusive means small, poorly fitted or top-dose-only effect, or another doubt; inactive means no such curve, though single readings can be large; an effect the other way counts as inactive or inconclusive. Potency means the concentration at half of the fitted maximal effect.
SMILES,KB-3-1 tox,MCF10A rerep,PTAP TSG101 blk,SW480 rereplic,KB-V1 MDR tox,PINK1 modulator
COCCSc1nc2c(c(=O)[nH]c(=O)n2C)n1CCCc1ccccc1,i,1.5µM*,-7%,6%,i,1%
O=C(NCC1CCOCC1)c1ccc2nc(Cc3cccc(Cl)c3)oc2c1,i,9%,5%,0%,i,3%
O=c1[nH]c(SCc2cccc(F)c2)nc2c1CCCC2,i,12%,-4%,-11%,15µM*,2%
S=c1[nH]nc(-c2ccc3ccccc3n2)n1-c1ccccc1,i,23%,-6%,-6%,23µM*,-1%
CCCc1nnc(NC(=O)c2cccc(OC)c2)s1,i,4%,-2%,-4%,18µM*,3%
O=C1N(Cc2ccccc2Cl)c2ccccc2C1(O)c1c[nH]c2ccccc12 (centres undefined),i,x,x,x,u,0%
Cc1ccc(S(=O)(=O)N2CCCCC2CCNC(=O)C(=O)Nc2ccccc2F)cc1 (centres undefined),7.3µM*,17%,0%,26%,5.8µM*,8%
CCOC(=O)c1c(C)c(C(=O)N2CCN(c3cccc(Cl)c3)CC2)c(C)n1C,i,19%,-4%,27%,10µM*,-1%[38.3 µM]
COc1ccc(Cn2c(N)c(C#N)c3nc4ccccc4nc32)cc1OC,i,u,1%,10µM*,i,0%
CCOC(CCn1c(SCc2ccc([N+](=O)[O-])cc2)nc2ccccc2c1=O)OCC,i,-3%,0%,-52%,3.7µM*,3%
CCc1c(-c2ccccc2)nc2ccccc2c1C(=O)NCCc1ccccc1,x,x,x,x,x,2%
Cc1ccc2nc(Cl)nc(-c3ccccc3)c2c1,i,4%,-10%,-4%,u,0%
O=C(/C=C/c1ccco1)N1CCN(c2ccccc2)CC1,i,2%,-7%,0%,i,0%
Cc1ccccc1CSc1nc(-c2cccc(F)c2)nc2c1Cc1c(CO)cnc(C)c1O2,i,x,x,x,u,-1%
Cc1cc(C(=O)CN2C(=O)C(=O)N(Cc3ccco3)C2=O)c(C)n1CCc1ccc(F)cc1,18µM*,u,-7%,u,15µM*,1%
C=CCn1c(SCC(=O)N2CCCCCC2)nc2ccccc2c1=O,i,u,-4%,-20%,i,-1%
COc1ccc(-c2noc(-c3ccc(NC4CCCC4)c([N+](=O)[O-])c3)n2)cc1,i,x,x,x,i,0%
CCCS(=O)(=O)NCCc1sc2nc(-c3ccc(Cl)cc3)nn2c1C,x,x,x,x,x,2%
Cc1ccc(-n2cnc3c(=O)[nH]cnc32)cc1,u,-26%,-5%,-1%,9.2µM*,0%
COc1ccc(CNC(=O)CSc2ncc3c(n2)-c2ccc(Cl)cc2N(Cc2ccc(F)cc2)S3(=O)=O)cc1OC,i,x,x,x,i,1%
COc1cc(/C=C2\SC(=S)N(CC(=O)NC3=NCCS3)C2=O)cc(OC)c1OC,i,3%,-3%,4%,i,28µM*
Cc1csc(CN(C)C(=O)c2sc3ncnc(NCC4CCCO4)c3c2C)n1 (centres undefined),x,x,x,x,x,-1%
O=C(NC12CC3CC(CC(C3)C1)C2)N1CCN(C2CCCCC2)CC1,i,2.1µM*,-3%,-1%,i,3%
COc1ccc(Nc2nc(N)c([N+](=O)[O-])c(NCCO)n2)cc1,u,12%,-1%,-2%,i,-1%
COc1ccc2c(c1)/C(=C/c1cc(OC)c(OC)c(OC)c1)C(=O)N2,2.3µM*,u,-2%,2.6µM*,u,9%
SMILES,KB-3-1 tox,MCF10A rerep,PTAP TSG101 blk,SW480 rereplic,KB-V1 MDR tox,PINK1 modulator
C=CCn1c(NC(=O)c2ccccc2Cl)c(C#N)c2nc3ccccc3nc21,u,16µM*,-2%,18µM*,8.2µM*,20%
CSc1nnc(-c2sccc2OCc2ccccc2)n1C,i,1%,0%,1%,i,-2%
Cc1[nH]c2ccccc2c1C(=O)Cn1c(=O)oc2ccccc21,i,1%,-4%,0%,16µM*,0%[38.3 µM]
CC(Sc1ccc(Cl)cc1)C(=O)Nc1ccccc1-c1ccccc1 (centres undefined),i,u,-5%,u,u,16%
COc1ccc(S(=O)(=O)N(C)CC(=O)NCc2cccnc2)cc1OC,i,23µM*,-3%,-5%,i,1%[38.3 µM]
CC(C)NS(=O)(=O)c1ccc(OCC(=O)N2CCN(c3cccc(Cl)c3)CC2)cc1,i,x,x,x,i,0%
COCC(C)n1c(SCc2ccc(OC)c(F)c2)nc2ccccc2c1=O (centres undefined),i,-4%,1%,4%,u,1%
CCCCN1C(=O)C(O)(CC(=O)c2ccco2)c2cc(Br)ccc21 (centres undefined),15µM*,u,0%,15µM*,i,1%
Cc1nnc(-c2ccccc2)c(=O)n1/N=C/c1c(O)ccc2ccccc12,u,16%,2%,6.5µM*,2.9µM*,-1%
CC(C)c1ccc(CN2CCC(n3nccc3NC(=O)C3CCCC3)CC2)cc1,i,x,x,x,5.2µM*,0%
Cc1cccc(-c2cccc(C(=O)N3CCc4c(cnc(C)c4CNC(=O)c4cncs4)C3)c2)c1,x,x,x,x,x,10%
CC1(C)Cc2ccccc2-c2nnc(SCC(=O)Nc3nc4ccccc4s3)n21,u,2%,-2%,-3%,3.3µM*,6%[38.3 µM]
CN(C)c1ccc(NC(=O)CSc2nc3ccccc3c(=O)n2C2CCCCC2)cc1,i,u,-6%,1%,i,2%
O=C(C1CCN(S(=O)(=O)Cc2ccccc2)CC1)N1CCN(c2ccccc2)CC1,i,x,x,x,i,1%
CCOc1ccc(NC(=O)CN(C)C(=O)c2ccc(COc3ccccc3)cc2)cc1OCC,i,5%,-3%,1%,9.2µM*,2%
CCN1CCN(C(=O)CCCCCn2c(=O)[nH]c3cc(C(=O)OC)ccc3c2=O)CC1,i,2%,-1%,-1%,i,1%
CC(C)NC(=O)NC(=O)CSc1ncc(C(F)(F)F)cc1Cl,i,-19%,-11%,-2%,i,7%[38.3 µM]
CC1(C)CC(=O)C2=C(C1)c1c(ccc3ncccc13)NC2c1cccs1 (centres undefined),3.7µM*,9.2µM*,-3%,u,5.8µM*,15%
